High-throughput results deposited in PubChem by National Center for Advancing Translational Sciences (NCATS).
An excerpt weighted towards active compounds, which were near 9.3% of everything screened.
Sm TGR block: qHTS Assay for the Inhibitors of Schistosoma Mansoni Peroxiredoxins. Schistosoma mansoni thioredoxin glutathione reductase (TGR), Q962Y6. Potency, µM (highest dose often 114 µM), inactives show at the top dose activity change, negative = inhibition, actives largely listed as inhibitors. hit rate 3% among 360,000. purified TGR, DTNB reduction, TNB absorbance 405 nm; further: potency means the concentration at half of the fitted maximal effect; nearly all actives have a fitted effect of over 60% in size
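TGR 20 nM + NADPH 100 uM (dispensed conc.), cpd preinc 15 min RT; start with NADPH (500 uM addition) then DTNB (15 mM addition). Kinetic TNB absorbance, 405 nm filter. Four-parameter Hill fit across titration.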
HCV inh: qHTS Assay for Inhibitors of Hepatitis C Virus (HCV). AID 651820, 2012. Huh7.5.1 HCVcc-Cre infection, luciferase reporter, 44 h. Potency, µM (doses to about 41.8 µM), for inactives: at the top dose activity change, negative = inhibition, most hits filed as inhibitors. hit rate 3.4% among 340,000; further: potency means the concentration at half of the fitted maximal effect
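After 44 h co-culture of compound, cells and HCVcc-Cre (~0.5 moi), substrate is added for 15 min at room temperature and luciferase measured over 15 sec. Cells were seeded at 1,000/well and pre-cultured 4 h.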
VACV mCherry inh: qHTS for Stage-Specific Inhibitors of Vaccinia Orthopoxvirus: mCherry Reporter Primary qHTS. hit rate 0.63% among 310,000. Potency, µM (doses to about 36.5 µM), for the others: at the top dose activity change, negative = inhibition, most hits filed as inhibitors. Vaccinia virus mCherry reporter infection, fluorescence. AID 720579, 2013; calls by dose curve; tested in A549 cells; further: potency means the concentration at half of the fitted maximal effect; nearly all actives have a fitted effect of over 35% in size
VACV Venus inh: qHTS for Stage-Specific Inhibitors of Vaccinia Orthopoxvirus: Venus Reporter Primary qHTS | Vaccinia virus Venus reporter expression, fluorescence | Potency, µM (series often up to 36.5 µM), for the others: top-dose activity change, negative = inhibition, most hits filed as inhibitors | hit rate 0.46% among 330,000 | AID 720580, 2013; calls by dose curve; tested in A549 cells; further: potency means the concentration at half of the fitted maximal effect; nearly all actives have a fitted effect of over 30% in size
FMDV antiviral: High Throughput Screening for Foot and Mouth Disease Virus Antivirals; FMDV antiviral cell-based qHTS; Potency, µM (series often up to 57.9 µM), for inactives: at the top dose activity change, negative = inhibition, actives largely listed as inhibitors; hit rate 1.2% among 410,000; calls by dose curve; tested in HEK293T cells; further: read-out not given here; potency means the concentration at half of the fitted maximal effect; nearly all actives have a fitted effect of over 45% in size
HCMV antiviral: qHTS Assay for inhibitors of the human cytomegalovirus (HCMV); HFF cells, HCMV-luciferase reporter, 72 h; stronger effect = lower value; hit rate 4.5% among 410,000; activity change, negative = inhibition, % at 57.5 µM; AID 1259415, 2018; in the data active means activity change below about -60%; inconclusive means no clear call, values can overlap the other calls; inactive means above about -39%
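Two compound doses tested in HFFs infected with HCMV-luciferase, MOI 1 PFU/cell, 72 h at 37C. Lysate luminescence read with OneGlo; data normalized against buffer-only and 10uM Salinomycin inhibitor controls.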
* hit, by the source's call; i = inactive; ? = inconclusive; nt = not tested or not shown; ! = repeats disagree; [ ] = another dose, or the depositor's remark. Unless noted, the call rests on the fitted dose curve; in most records, active means well fitted curve in the direction sought with a large enough effect; inconclusive means small, poorly fitted or top-dose-only effect, or another doubt; inactive means no such curve, though single readings can be large; an effect the other way counts as inactive or inconclusive. On the % scale 0 is the no-effect control and ±100 the full control effect.

SMILES	Sm TGR block	HCV inh	VACV mCherry inh	VACV Venus inh	FMDV antiviral	HCMV antiviral
O=C1CC(=C(c2ccccc2)c2ccccc2)C(=O)N1CCCCN1CCN(c2ccccc2)CC1	-12%	1µM*	nt	?	-24%	0
CC1CCC(CN2CCN=C2Nc2ccccc2)CC1 (stereo unspecified)	-12%	?	-18%	-12%	-17%	57
OC(c1ccccc1)(c1ccccc1)C1CCN(CCCOc2cccc(C(F)(F)F)c2)CC1	nt	nt	nt	nt	nt	-66*
COc1ccc(CCNC(=O)[C@@H]2C[C@H]2c2ccccc2)cc1OC	-10%	-3%	-13%	-6%	-5%	-2
Cc1ccc(C(=O)N2CCN(c3ccc(F)cc3)CC2)cc1S(=O)(=O)N1CCCCC1	2%	nt	?	-16%	?	-84*
O=C(CSc1nnc(Nc2ccccc2F)s1)NC(=O)CN1CCCC1=O	-2%	15%	nt	nt	20%	0
COc1ccccc1CNc1nc(Nc2ccc(C)cc2C)c2sccc2n1	nt	nt	-12%	-9%	?	-76*
O=C(NCC(c1ccco1)N1CCCC1)c1ccc(Cl)c(S(=O)(=O)N2CCc3ccccc32)c1 (stereo unspecified)	?	4.5µM*	?	?	?	?
COc1ccc(Nc2c3c(nc4ccccc24)CCCC3)cc1OC	-16%	?	?	-8%	-25%	8
Cc1ccc(Cl)cc1N1CCN(C(=O)C2CCCN(Cc3nc(-c4cccc(Cl)c4)oc3C)C2)CC1 (stereo unspecified)	23%	nt	i	-9%	?	-69*
OC[C@@H]1CN(Cc2ccc(F)cc2)C[C@H](n2cnc3c(NCc4ccco4)ncnc32)O1	nt	nt	-5%	-7%	-24%	17
Cc1occc1-c1nnc(SCC(=O)N2c3ccccc3CCc3ccccc32)n1C	4%	-2%	-13%	-7%	-24%	-7
O=C(CCCSc1nnc(SCCCC(=O)c2ccc(F)cc2)s1)c1ccc(F)cc1	9%	10µM*	?	11µM*	nt	-16
CCOC(=O)c1cnc(SCC(=O)Nc2ccc3c(c2)OCCO3)nc1N	-4%	-7%	nt	-20%	-27%	-12
O=C(c1ccco1)N1CCN(C(=O)c2nn3cccnc3c2Cl)CC1	-1%	-12%	i	-12%	1%	4
CCN(c1ccccc1)S(=O)(=O)c1ccc(OC)c(NC(=O)c2cccs2)c1	8%	?	-8%	-5%	-3%	38
CC(=O)Nc1ccc(NC(=O)Nc2ccccc2)cc1	-29%	9%	nt	nt	27%	2
CC(=O)Nc1ccc(-c2nccc3[nH]nc(-c4cccc(C(F)(F)F)c4)c23)cc1	nt	nt	nt	nt	nt	-102*
Cc1c(C(=O)NCc2cccnc2)oc2ccc(S(=O)(=O)N3CCCCCC3)cc12	3%	11µM*!	nt	nt	-29%	-20
CCOC(CNC(=O)c1ccc2c(c1)ncn2-c1cccc(F)c1)OCC	2%	11%	i	-15%	15%	2
CC(C)Cn1cc(C(=O)N2CCN(c3cccc(Cl)c3)CC2)c2c3ccccc3n(C)c2c1=O	-2%	nt	-12%	-19%	-21%	?
CN(C)CCCN(C(=O)CCS(=O)(=O)c1ccccc1)c1nc2cc3c(cc2s1)OCO3	4µM*	?	?	10µM*	28µM*	-113*
CCOC(=O)C1CCCN(Cc2nc(N)nc(Nc3ccc(Cl)cc3)n2)C1 (stereo unspecified)	-28%	?	-21%	-23%	28µM*	?
CCCC/C(C)=C/[C@@H](NP(=O)(c1ccccc1)c1ccccc1)c1ccccc1	-21%	2.8µM*	-11%	?	-11%	-23
O=C(c1cc2nc(-c3ccccc3)cc(C(F)(F)F)n2n1)N1CCOCC1	-8%	?	nt	nt	8%	5
SMILES	Sm TGR block	HCV inh	VACV mCherry inh	VACV Venus inh	FMDV antiviral	HCMV antiviral
CCc1nc(SCC(=O)c2ccccc2)c2ccccc2n1	45µM*	?	i	-23%	-6%	-35
COCC(C)N1C(=O)Cc2c1nc(N)c1c(N)nc(N3CCN(c4ccccc4F)CC3)c(C#N)c21 (stereo unspecified)	-3%	?	?	-2%	32µM*	?
COc1cc([N+](=O)[O-])ccc1NC(=O)C1CCCN(S(C)(=O)=O)C1 (stereo unspecified)	-12%	1%	nt	nt	-16%	-20
C=CCN(C(=O)CNC(=O)c1ccco1)C(C(=O)NC1CCCCC1)c1ccccc1 (stereo unspecified)	47%	5%	-2%	12%	-11%	13
CC1C=Cc2ccccc2N1C(=O)c1ccccc1 (stereo unspecified)	10%	-20%	i	-15%	nt	17
CCCCC1=CC2=C(c3ccco3)C(=O)C(C)(OC(=O)c3ccc(OC)cc3)C(=O)C2=CN1CCN1CCOCC1 (stereo unspecified)	45µM*	-12%	i	-8%	-26%	nt
Cc1ccc(NC(=S)NC(C)CCc2ccccc2)cc1C (stereo unspecified)	5%	?	?	-18%	-7%	-71*
COc1cc(N2C(=O)C=CC2=O)c(OC)cc1Cl	0.71µM*	?	-1%	-22%	35µM*	-98*
Cc1ccc(C)c(SCC(=O)NNC(=O)c2csc(N3CCOCC3)n2)c1	0%	-5%	nt	nt	2%	-62*
COc1ccc(CN2CCN(Cc3c[nH]c4ccccc34)CC2)cc1OC	nt	nt	?	-14%	-8%	18
Cc1ccccc1NC(=O)/C(=C/c1ccco1)c1ccccc1	?	-14%	-25%	-7%	0%	-104*
COc1ccc(C2OC(=O)CC2C(=O)NCc2ccc(F)cc2)cc1OC (stereo unspecified)	12%	10%	-22%	-14%	-13%	-7
COc1cc2cc(C(=O)NCCc3ccccc3)[nH]c2cc1OC	89µM*	-18%	-10%	-9%	16%	5
CC(C)(C)c1ccc(-n2ncc3c2CCCC3NC(=O)CCN2CCCCC2=O)cc1 (stereo unspecified)	0%	?	-28%	-25%	?	-64*
Cc1nn(C)c(Oc2ccccc2)c1CCNC(=O)C(C)(C)C	6%	0%	nt	nt	-14%	-83*
CCCc1cc(=O)[nH]c(SCC(=O)CSc2nc(CCC)cc(=O)[nH]2)n1	-29%	8%	-24%[1.46 µM]	-17%	-27%	-6
COc1ccc([N+](=O)[O-])cc1NC(=O)C(C)OC(=O)c1ccccc1C(=O)c1ccc(Cl)cc1 (stereo unspecified)	-4%	?	-14%	-3%	24%	-65*
CCOc1cccc(-c2c(C(=O)N/N=C(\C)c3ccncc3)nnn2-c2nonc2N)c1	1%	3%	-29%	-7%	-12%	-30
COC(=O)c1sc2cccc(F)c2c1S(=O)(=O)Nc1ccc(C)cc1Cl	0%	nt	-10%	-11%	6%	21
Cc1csc2c(N3CCN(S(=O)(=O)c4ccc(Cl)cc4)CC3)ncnc12	-1%	14%	-15%	-9%	-28%	24
NC(N)=N/N=C/c1c(Cl)cccc1Cl	6%	-25%	-19%	-12%	-18%	-73*!
